Key:
Experiment in all cases: DAPPL (digital affinity profiling via proximity ligation, sequencing); 10 mM Tris-HCl pH 7.5, 50 mM NaCl, 1 mM DTT, 4% glycerol, room temperature, 30 min; GST-TFs on glutathione beads, 16-mer random dsDNA library, 0.1% formaldehyde crosslink after washing; high values mean tight binding
Settings in all cases: protein: recombinant; tags: N-terminal GST; dsDNA, one strand shown
ELF4 = ELF4 (Homo sapiens, UniProt Q99607 1-663)
Outline: (§1)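 Pools were built from human transcription factors expressed in yeast as GST fusions, captured on glutathione beads and DNA-barcoded, along with a tag-only sample. Incubation with 200 nmole of a 16-mer random double-stranded DNA library lasted 30 min at room temperature in Tris/NaCl/DTT/glycerol buffer, and was followed by washing, 0.1% formaldehyde crosslinking, proximity ligation, PCR amplification and Illumina NextSeq500 sequencing. Binding signal is the quotient of each hexamer's read frequency for a factor and its frequency for the tag-only sample.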

ETV2 = target: T1, ETV2 (Homo sapiens, UniProt O00321 1-342)
T1 sequence: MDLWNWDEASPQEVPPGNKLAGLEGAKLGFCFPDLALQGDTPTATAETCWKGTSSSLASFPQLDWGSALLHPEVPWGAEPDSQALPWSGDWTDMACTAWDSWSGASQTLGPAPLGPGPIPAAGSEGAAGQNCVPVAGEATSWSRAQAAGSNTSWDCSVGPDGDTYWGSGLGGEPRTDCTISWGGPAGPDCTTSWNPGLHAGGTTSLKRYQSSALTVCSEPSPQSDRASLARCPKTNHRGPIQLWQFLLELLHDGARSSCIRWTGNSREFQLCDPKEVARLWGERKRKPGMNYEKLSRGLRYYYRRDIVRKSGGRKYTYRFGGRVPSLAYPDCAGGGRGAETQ
Outline: as §1

ELF3 = target: T2, ELF3 (Homo sapiens, UniProt P78545 1-371)
T2 sequence: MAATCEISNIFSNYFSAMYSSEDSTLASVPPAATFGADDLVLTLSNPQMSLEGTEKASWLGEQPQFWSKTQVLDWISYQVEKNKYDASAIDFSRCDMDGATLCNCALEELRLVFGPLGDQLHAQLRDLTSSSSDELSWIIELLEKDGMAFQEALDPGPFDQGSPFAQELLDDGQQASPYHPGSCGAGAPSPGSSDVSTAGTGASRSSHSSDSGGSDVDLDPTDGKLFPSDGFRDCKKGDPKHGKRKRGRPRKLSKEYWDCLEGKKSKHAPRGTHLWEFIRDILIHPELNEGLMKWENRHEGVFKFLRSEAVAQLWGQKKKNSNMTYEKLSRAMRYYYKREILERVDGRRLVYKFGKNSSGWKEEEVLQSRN
Outline: as §1

ETV1 = ETV1 (Homo sapiens, UniProt P50549 1-477)
ETV1, sequence (P50549 whole entry): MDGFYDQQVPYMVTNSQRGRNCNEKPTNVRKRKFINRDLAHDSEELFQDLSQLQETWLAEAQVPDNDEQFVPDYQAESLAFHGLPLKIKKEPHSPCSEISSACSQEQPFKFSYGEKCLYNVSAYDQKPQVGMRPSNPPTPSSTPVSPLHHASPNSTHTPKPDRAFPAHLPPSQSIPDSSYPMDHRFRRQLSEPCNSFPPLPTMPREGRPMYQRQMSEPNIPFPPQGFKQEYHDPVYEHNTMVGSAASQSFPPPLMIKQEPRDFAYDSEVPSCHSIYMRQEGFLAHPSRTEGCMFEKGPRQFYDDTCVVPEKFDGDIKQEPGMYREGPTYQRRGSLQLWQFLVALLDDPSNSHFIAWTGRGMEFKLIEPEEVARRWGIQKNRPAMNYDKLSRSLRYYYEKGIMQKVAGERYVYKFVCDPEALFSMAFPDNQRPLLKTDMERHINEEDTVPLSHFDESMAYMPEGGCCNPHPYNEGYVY
Outline: as §1

ERF = target: T3, ERF (Homo sapiens, UniProt P50548 1-548)
T3 sequence: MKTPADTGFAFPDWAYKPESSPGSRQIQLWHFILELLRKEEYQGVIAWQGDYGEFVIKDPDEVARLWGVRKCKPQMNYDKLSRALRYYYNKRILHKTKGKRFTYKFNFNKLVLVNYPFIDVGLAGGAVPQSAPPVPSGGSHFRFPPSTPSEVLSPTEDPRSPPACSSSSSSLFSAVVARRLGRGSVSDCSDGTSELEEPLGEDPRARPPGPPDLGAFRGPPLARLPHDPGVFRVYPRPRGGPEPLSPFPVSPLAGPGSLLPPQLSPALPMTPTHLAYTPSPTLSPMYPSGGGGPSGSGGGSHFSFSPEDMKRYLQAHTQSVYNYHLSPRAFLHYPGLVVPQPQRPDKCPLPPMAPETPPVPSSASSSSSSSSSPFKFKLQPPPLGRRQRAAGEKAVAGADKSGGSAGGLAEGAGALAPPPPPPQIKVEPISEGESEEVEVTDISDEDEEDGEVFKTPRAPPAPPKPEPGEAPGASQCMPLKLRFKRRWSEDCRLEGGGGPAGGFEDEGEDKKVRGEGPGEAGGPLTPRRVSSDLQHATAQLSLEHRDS
Outline: as §1

ETV3L = target: T4, ETV3L (Homo sapiens, UniProt Q6ZN32 1-361)
T4 sequence: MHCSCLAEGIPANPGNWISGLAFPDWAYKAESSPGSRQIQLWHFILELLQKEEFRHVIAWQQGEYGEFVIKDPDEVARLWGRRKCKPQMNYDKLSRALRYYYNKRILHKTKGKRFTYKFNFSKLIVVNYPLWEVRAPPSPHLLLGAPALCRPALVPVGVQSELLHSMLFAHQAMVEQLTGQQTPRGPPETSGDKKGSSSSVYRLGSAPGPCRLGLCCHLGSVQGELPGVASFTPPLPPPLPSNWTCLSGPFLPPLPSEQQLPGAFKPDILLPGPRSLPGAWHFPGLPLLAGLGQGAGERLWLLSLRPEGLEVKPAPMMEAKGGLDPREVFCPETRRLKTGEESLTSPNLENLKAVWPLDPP
Outline: as §1

ETS2 = target: T5, ETS2 (Homo sapiens, UniProt P15036 1-469)
T5 sequence: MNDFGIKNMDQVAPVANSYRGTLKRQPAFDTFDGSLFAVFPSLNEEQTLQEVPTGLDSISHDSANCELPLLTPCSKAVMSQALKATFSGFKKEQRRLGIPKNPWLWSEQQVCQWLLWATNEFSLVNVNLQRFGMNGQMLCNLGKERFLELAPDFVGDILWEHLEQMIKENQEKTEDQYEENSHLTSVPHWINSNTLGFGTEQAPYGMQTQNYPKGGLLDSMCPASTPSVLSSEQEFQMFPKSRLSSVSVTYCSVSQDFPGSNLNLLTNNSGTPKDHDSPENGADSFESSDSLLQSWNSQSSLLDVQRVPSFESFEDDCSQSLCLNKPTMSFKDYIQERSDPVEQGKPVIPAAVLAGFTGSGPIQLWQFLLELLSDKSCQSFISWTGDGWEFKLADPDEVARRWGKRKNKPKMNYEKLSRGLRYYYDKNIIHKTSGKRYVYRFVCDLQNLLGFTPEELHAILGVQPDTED
Outline: as §1

ETV7 = target: T6, ETV7 (Homo sapiens, UniProt Q9Y603 1-341)
T6 sequence: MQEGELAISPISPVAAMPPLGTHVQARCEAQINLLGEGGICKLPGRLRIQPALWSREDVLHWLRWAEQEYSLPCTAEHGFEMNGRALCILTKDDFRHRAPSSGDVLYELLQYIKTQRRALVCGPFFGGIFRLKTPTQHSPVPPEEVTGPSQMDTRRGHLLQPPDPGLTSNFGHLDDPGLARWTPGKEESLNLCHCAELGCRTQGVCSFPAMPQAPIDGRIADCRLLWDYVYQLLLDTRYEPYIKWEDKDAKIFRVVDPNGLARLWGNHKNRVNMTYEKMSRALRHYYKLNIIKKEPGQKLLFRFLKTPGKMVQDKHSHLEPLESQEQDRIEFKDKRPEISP
Outline: as §1

ETV3 = target: T7, ETV3 (Homo sapiens, UniProt P41162-2 1-143)
T7 sequence: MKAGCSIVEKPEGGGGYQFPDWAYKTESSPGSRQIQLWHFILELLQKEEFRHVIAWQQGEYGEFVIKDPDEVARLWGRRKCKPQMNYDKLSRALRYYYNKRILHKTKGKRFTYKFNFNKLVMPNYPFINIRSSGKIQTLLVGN
Outline: as §1

ETV6 = ETV6 (Homo sapiens, UniProt P41212 1-452)
ETV6, sequence (P41212 whole entry): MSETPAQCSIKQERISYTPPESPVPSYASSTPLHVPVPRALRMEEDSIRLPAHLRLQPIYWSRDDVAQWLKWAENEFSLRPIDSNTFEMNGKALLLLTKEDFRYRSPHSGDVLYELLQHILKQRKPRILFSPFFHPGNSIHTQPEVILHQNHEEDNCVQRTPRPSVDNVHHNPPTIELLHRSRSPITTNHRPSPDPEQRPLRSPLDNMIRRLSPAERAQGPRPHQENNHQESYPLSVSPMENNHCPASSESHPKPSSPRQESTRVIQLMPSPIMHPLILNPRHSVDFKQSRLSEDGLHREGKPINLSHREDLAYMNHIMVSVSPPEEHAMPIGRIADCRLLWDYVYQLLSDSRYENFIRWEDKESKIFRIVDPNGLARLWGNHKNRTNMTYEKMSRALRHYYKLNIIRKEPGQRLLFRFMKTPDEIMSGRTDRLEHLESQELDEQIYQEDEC
Outline: as §1

ELF4, sequence (Q99607 whole entry, the tested form may be a part): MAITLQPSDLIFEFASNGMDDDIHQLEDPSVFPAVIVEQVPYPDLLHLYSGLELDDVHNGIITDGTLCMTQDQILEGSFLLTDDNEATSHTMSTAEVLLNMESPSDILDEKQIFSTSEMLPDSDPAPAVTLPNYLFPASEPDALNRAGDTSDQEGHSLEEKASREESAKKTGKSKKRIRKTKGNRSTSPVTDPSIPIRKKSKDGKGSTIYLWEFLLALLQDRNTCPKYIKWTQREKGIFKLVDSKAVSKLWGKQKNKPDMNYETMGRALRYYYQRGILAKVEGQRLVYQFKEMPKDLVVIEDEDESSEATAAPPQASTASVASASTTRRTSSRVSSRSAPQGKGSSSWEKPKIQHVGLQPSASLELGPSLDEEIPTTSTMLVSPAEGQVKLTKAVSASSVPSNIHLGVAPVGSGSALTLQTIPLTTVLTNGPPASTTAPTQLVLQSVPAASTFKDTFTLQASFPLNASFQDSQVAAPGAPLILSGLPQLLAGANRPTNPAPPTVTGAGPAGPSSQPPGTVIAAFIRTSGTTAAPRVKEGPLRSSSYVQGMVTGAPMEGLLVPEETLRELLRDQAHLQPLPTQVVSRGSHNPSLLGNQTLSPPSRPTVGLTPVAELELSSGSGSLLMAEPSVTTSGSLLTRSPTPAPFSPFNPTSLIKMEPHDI

For GAAGTC, which binding signal (ELF4) is on record?
Its binding signal is 1.08 fold enrichment (6-mer frequency, TF over GST control).

And the binding signal (ETV2)?
The binding signal was 1.08 fold enrichment (6-mer frequency, TF over GST control).

What about the binding signal (ELF3) of the same sequence?
The binding signal was 1.1 fold enrichment (6-mer frequency, TF over GST control).

And the binding signal (ETV1)?
The binding signal was 1.22 fold enrichment (6-mer frequency, TF over GST control).

And the binding signal (ERF)?
Its binding signal is 1.11 fold enrichment (6-mer frequency, TF over GST control).

And the binding signal (ETV3L)?
Its binding signal is 1.14 fold enrichment (6-mer frequency, TF over GST control).

And the binding signal (ETS2)?
Its binding signal is 1.19 fold enrichment (6-mer frequency, TF over GST control).

What about the binding signal (ETV7) of the same sequence?
The binding signal was 1.1 fold enrichment (6-mer frequency, TF over GST control).

And the binding signal (ETV3)?
The binding signal was 1.21 fold enrichment (6-mer frequency, TF over GST control).

What about the binding signal (ETV6) of the same sequence?
The binding signal was 1.22 fold enrichment (6-mer frequency, TF over GST control).

— PMC7862700, “An all-to-all approach to the identification of sequence-specific readers for epigenetic DNA modifications on cytosine”
